Among the data in PubChem BioAssay are z-score values, retold here.

Structures are written as SMILES. Values without a mark were called inactive.

The experiment can be described thus: PSAC antagonists in infected red cells, primary screen, cell-based, P. falciparum Indochina, OD700, 1 h (AID 1154). Conditions: P. falciparum Indochina infected RBC osmotic lysis, higher = more signal, called active from +8 up or from −8 down.
Consider `CON=C(C)CCC(=O)OC[C@H]1O[C@H](C#Cc2ccccc2)C=C[C@@H]1Oc1ccc(C)cc1`, for which the z-score was 2.13.

For `CC(C)(C)N1C(=O)[C@H]2[C@H]3[C@H](O)[C@H](O)CC(=NOC[C@@H](O)COCc4ccco4)[C@@H]3CC[C@H]2C1=O`, the z-score was 0.693.

Consider `CO[C@@H]1[C@H](O)CO[C@H]1C=Cc1ccccc1`, for which the z-score was 2.7.

Turning to `CCN1C(=O)[C@H]2[C@H]3[C@H](O)[C@H](O)CC(=NOCC[C@@H]4C=C[C@H](OC(C)=O)[C@@H](COC(C)=O)O4)[C@@H]3CC[C@H]2C1=O`, the z-score was 0.422.

In the case of `CO[C@@H](C1CCCCC1)[C@@H](C)[C@H](OCc1cccc(Br)c1)[C@@H](C)CO`, the z-score was 2.08.

For the compound `CCOC(=O)CCN1C(=O)[C@H]2[C@H]3[C@H](O)[C@H](O)CC(=NOCC(C)C)[C@@H]3CC[C@H]2C1=O`, the z-score was 6.67.

As for `CCOC(=O)CCN1C(=O)[C@H]2[C@H]3[C@H](O)[C@H](O)CC(=NO[C@@H]4O[C@H](CO)[C@@H](O)[C@H](O)[C@H]4O)[C@@H]3CC[C@H]2C1=O`, the z-score is 3.62.

`CO[C@H]1COC(=O)CC=C[C@@H](C)COC(=O)[C@H]2CCCN2C(=O)CC=C[C@H]1C`: the z-score is -0.567.

Turning to `CCOC(=O)[C@H](Cc1ccccc1)NC(=O)CCC1CC(OC(=O)NCc2cccc3ccccc23)CC2(CCCC(COC(=O)NCCc3ccccc3OC)O2)O1` (stereo not given in full), the z-score is -0.623.

Take `Cc1ccc(S(=O)(=O)N[C@@H]2COC(=O)CC=C[C@@H](C)[C@H](NS(=O)(=O)c3ccc(C)cc3)COC(=O)[C@H](C)NC(=O)CC=C[C@H]2C)cc1`: the z-score is -0.434.
